WRN inhibitor: inhibitors of human WRN helicase; Q14191; WRN helicase unwinding, fluorescent forked duplex, kinetic; Potency, µM (titrated, usually from 114 µM), inactives show top-dose activity change, negative = inhibition, most hits filed as inhibitors; actives 0.46% (n = 360,000); note: potency is the fitted concentration of half-maximal effect; % is set by controls: 0 for no effect and ±100 for the full control effect; nearly all actives have a fitted effect of over 55% in size
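Primary qHTS, 1536-well format. 20 nM WRN + compound, 15 min RT; start with 100 nM forked fluorophore/quencher duplex, 2 mM ATP (final); kinetic read ex 525/em 598 nm.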
Pol iota inh: blocks human DNA polymerase iota activity. Potency, µM (titrated, usually from 115 µM), inactives show at the top dose activity, negative = inhibition, actives largely listed as inhibitors. actives 1% (n = 390,000). Pol iota fluorescent replication assay, 10 min. AID 588590; note: potency is the fitted concentration of half-maximal effect
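Pol iota at 10 nM preincubated 15 min with compounds at room temperature; reaction started with fluorescent substrate, 50 nM final. Fluorescence read kinetically at 0 and 10 min; buffer-only wells as negative control.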
POLB inh: inhibitors of human DNA polymerase beta | Pol beta primer extension/strand displacement, fluorescence kinetic | Potency, µM (series often up to 114 µM), without a hit: at the top dose activity change, negative = inhibition, usual class: inhibitors | actives 1.3% (n = 340,000); note: potency is the fitted concentration of half-maximal effect; % is set by controls: 0 for no effect and ±100 for the full control effect
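Kinetic readout of DNA synthesis with strand displacement by Pol beta. Compound and 10 nM enzyme sit 15 min at room temperature; 50 nM substrate starts the reaction, read immediately and at 10 min.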
Pol eta inh-1: DNA polymerase eta (human) inhibition; AID 588591; recombinant Pol eta, fluorescent DNA replication assay; Q9Y253; actives 1.2% (n = 390,000); Potency, µM (highest dose often 114 µM), for the others: at the top dose activity change, negative = inhibition, usual class: inhibitors; note: potency is the fitted concentration of half-maximal effect; % is set by controls: 0 for no effect and ±100 for the full control effect
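Fluorescent replication assay: 50 nM final substrate added after a 15 min room-temperature compound preincubation with 10 nM enzyme. Signal taken at 0 min and again at 10 min.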
Pol kappa inh-1: inhibitors of human DNA polymerase kappa. AID 588579. actives 0.53% (n = 400,000). purified Pol kappa, fluorescent DNA synthesis assay, 10 min. Q9UBT6. Potency, µM (highest dose often 107 µM), for the others: top-dose activity, negative = inhibition, hits mostly inhibitors; note: potency is the fitted concentration of half-maximal effect; % is set by controls: 0 for no effect and ±100 for the full control effect
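Enzyme at 10 nM met test compounds for 15 min at room temperature. Substrate addition (50 nM final) began the reaction, which was monitored by fluorescence at 0 and 10 min.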
PI5P4Ka inh: blocks human PI5P4K alpha kinase activity; P48426; PI5P4Kalpha enzyme, ADP-Glo luminescence, 60 min; active compounds read low; max response, %; actives 1.2% (n = 330,000); active = max response of -50% or lower; inconclusive = between -30% and -50%; inactive = -30% or higher; note: value at the top dose of about 77 µM; % is set by controls: 0 for no effect and ±100 for the full control effect
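Quantitative HTS of the MLSMR library against PI5P4Kalpha with substrate. ATP added last at 5 microM final; room temperature, 60 minutes. Remaining ATP depleted, ADP converted and read as luminescence.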
GALK inh confirm: galactokinase (human) inhibition, confirmation. purified GALK, Kinase-Glo ATP depletion luminescence. shares compounds with Pol eta inh-1. Potency, µM (titrated, usually from 115 µM), for inactives: at the highest dose activity, negative = inhibition, usual class: inhibitors. actives 70% (n = 150)
Redox cycling: counter-screen for GALK inhibitors: redox cycling H2O2 generation; shares compounds with Pol eta inh-1; Phenol red-HRP H2O2 redox cycling, absorbance 600 nm; Potency, µM (titrated, usually from 115 µM), for the others: at the top dose activity change, negative = H2O2 signal, hits mostly inhibitors; actives 40% (n = 150)
HEK293 viability: reduces HEK-293 cell viability in GALK counter-screen; shares compounds with Pol eta inh-1; HEK-293 viability, ATP luminescence (CellTiter-Glo), 24/48 h; Potency, µM (doses to about 46.1 µM), inactives show at the highest dose activity change, negative = cytotoxicity, usual class: inhibitors; actives 10% (n = 170); AID 2547; note: potency is the fitted concentration of half-maximal effect; % is set by controls: 0 for no effect and ±100 for the full control effect
Pol kappa inh-2: Pol kappa (human) inhibition, cherry-pick confirmation | shares compounds with Pol eta inh-1 | purified Pol-kappa, fluorescent strand-displacement substrate | Potency, µM, hits mostly inhibitors | actives 76% (n = 920) | AID 720501; note: potency is the fitted concentration of half-maximal effect
Pol eta inh-2: confirmation of human DNA polymerase eta inhibitors | shares compounds with Pol eta inh-1 | Pol eta primer extension, TAMRA/BHQ fluorescence, 10 min | Potency, µM, most hits filed as inhibitors | actives 64% (n = 2,600); note: potency is the fitted concentration of half-maximal effect
The depositor's hits bear a star; ? = inconclusive; . = no result given; [ ] = dose if it differs, or a comment. Only some compounds are listed: those with a hit (about 2.8% of all), similar ones and a draw of the others. Unless noted, calls come from the whole dose curve; as a rule, active = well fitted curve in the direction sought with a large enough effect; inconclusive = small, poorly fitted or top-dose-only effect, or another doubt; inactive = no such curve, though single readings can be large; an effect the other way counts as inactive or inconclusive.

SMILES | WRN inhibitor | Pol iota inh | POLB inh | Pol eta inh-1 | Pol kappa inh-1 | PI5P4Ka inh | Pol eta inh-2 | others
COc1cc(/C=C2/C(=O)NN(c3cccc(C)c3)C2=O)cc([N+](=O)[O-])c1O | -10%[11.6 µM] | ? | ? | 22µM* | ? | -62* | ?
COc1ccc(C(=O)CSc2cc(C)[nH]c(=O)n2)cc1 | -3%[11.6 µM] | ? | 5.6µM* | 20µM* | 79µM* | -63* | ?
C[C@H]1CN([C@@H](C)CO)C(=O)CCCn2nncc2CO[C@H]1CN(C)S(=O)(=O)c1ccc2c(c1)OCCCO2 | -6% | . | . | -17% | . | 4 | .
CCc1nnc(NS(=O)(=O)c2ccc(NC(=S)NC(=O)c3ccccc3)cc2)s1 | -25% | 6% | 7% | -9% | -1% | -20 | .
O=C(O)c1cccc(COc2ccc3c(c2)CCC3)c1 | 1%[11.6 µM] | ? | 22µM* | 40µM* | ? | -9 | 48*
N#Cc1ccsc1NC(=O)COC(=O)CCS(=O)(=O)c1ccccc1 | -13%[11.6 µM] | ? | . | 32µM* | ? | -56* | ?
CSCc1cc(C(=O)NC2CC2)c(N)s1 | -7% | . | . | . | . | -24 | .
COc1ccccc1C(CNC(=O)c1ccc(NS(=O)(=O)c2ccc(C(C)=O)cc2)cc1)N1CCCC1 (stereo not drawn) | -13%[11.6 µM] | 32µM* | . | 16µM* | ? | -17 | ?
Fc1ccc(-c2noc3ncnc(NCc4ccc(Cl)cc4)c23)cc1 | . | 8% | 8% | 1% | -5% | . | .
CCc1ccc(C(=O)c2cn(CC(=O)Nc3ccc4c(c3)OCO4)c3ccc(Cl)cc3c2=O)cc1 | . | 44% | 2% | -9% | -6% | . | .
C[C@H](CO)N1C[C@H](C)[C@@H](CN(C)Cc2ccc3c(c2)OCO3)Oc2cc(Br)ccc2S1(=O)=O | -14% | . | . | -7% | . | 12 | .
COc1cccc2cc(C(=O)C3=C(O)C(=O)N(CCN4CCOCC4)C3c3cccc(Cl)c3)oc12 (stereo not drawn) | -11%[11.6 µM] | -21% | 3% | 28µM* | -14% | -8 | 17*
COCCN(C(=O)c1cc2c(s1)CCCCC2)c1c(N)n(Cc2ccccc2)c(=O)[nH]c1=O | -9% | 34% | . | -23% | -5% | 1 | .
O=C(NCCCO)c1ccc2nc(-c3ccco3)c(-c3ccco3)nc2c1 | ? | 10µM* | 28µM* | 7.9µM* | 28µM* | -25 | 19* | Pol kappa inh-2=19*
Cc1cccc(CC(=O)NCC(=O)NCc2cc(=O)n(C)c(=O)n2C)c1 | 1% | 21% | 26% | -19% | 9% | ? | .
Cc1ccc(CN2CCSc3ccc(C(=O)N4CCN(c5cccc(C)c5C)CC4)cc32)cc1 | . | 4% | 51% | -2% | 2% | . | .
CCCSCCCNC(=O)C1CCN(C(=O)c2cc3sccc3n2C)CC1 | . | 20% | 8% | -9% | -7% | . | .
Oc1ccc(Oc2ccc(Oc3ccc(O)cc3)cc2)cc1 | -1% | 21% | -12% | -27% | 0% | 5 | .
CCCCNC(=O)CCCn1c(=O)c2ccccc2n(Cc2ccc(Cl)cc2)c1=O | . | 30% | 2% | -7% | -5% | . | .
C=CCOCCN1C(=O)C2C3C=CC(C2C1=O)C1C2C(=O)N(CCOCC=C)C(=O)C2C31 (stereo not drawn) | ? | 28µM* | ? | 20µM* | ? | -2 | 67*
CCOC(=O)c1c(C)[nH]c(N=Nc2cc(C(=O)O)cc(C(=O)O)c2)c1C | ? | ? | -1% | 18µM* | ? | -6 | 9.5*
Brc1cccc[n+]1Cc1ccc(C[n+]2ccccc2Br)cc1 | . | -3% | . | . | 0% | . | .
CCc1ccc(NS(=O)(=O)c2ccc3[nH]cc(C(=O)NC4CCCC4)c(=O)c3c2)cc1 | . | 89µM* | 50µM* | ? | ? | . | . | Pol kappa inh-2=?
Cc1nc2ccc(NC(=O)N3CCOCC3)cc2nc1C | 1% | 31% | 0% | -9% | -4% | 2 | .
COC(=O)c1cc2occc2n1Cc1nc(-c2ccccc2)oc1C | . | 24% | -2% | -27% | -1% | . | .
SMILES | WRN inhibitor | Pol iota inh | POLB inh | Pol eta inh-1 | Pol kappa inh-1 | PI5P4Ka inh | Pol eta inh-2 | others
O=C(O)CN1C(=O)/C(=C\c2cc(Br)ccc2OCc2ccc(F)cc2)SC1=S | ? | 40µM* | 40µM* | 40µM* | -69% | ? | ?
CCOC(=O)c1sc(NC(=O)c2ccc3nc[nH]c3c2)nc1C | ? | ? | ? | ? | -25% | -20 | ?
Cc1ccc(C(=O)CCc2ccc(N)cc2)cc1 | 1% | 54% | -9% | -15% | -5%[60.1 µM] | 0 | .
CC(=O)Nc1ccc(NC(=O)c2sc(-c3ccccc3)nc2C)cc1 | 7% | 5% | -29% | -17% | 2% | 0 | .
COc1ccc(C)cc1NC(=O)c1cn(C)c(=O)c2cc(OC)c(OC)cc12 | . | -3% | 32% | 2% | 17% | . | .
COc1ccc(NC(=O)c2c[nH]n3c(=O)cc(C4CCN(C(=O)OC(C)(C)C)CC4)nc23)cc1Cl | -5% | 23% | -3% | 89µM* | -7% | 2 | 85* | Pol kappa inh-2=75*
COC(=O)c1sc(-c2ccc(C(C)(C)C)cc2)cc1NC(=O)c1ccccc1C(=O)O | 2%[11.6 µM] | -19% | ? | 89µM* | 2% | ? | . | Pol kappa inh-2=?
COc1ccc(CC(=O)Nc2c3c(nn2C(C)(C)C)CS(=O)(=O)C3)cc1 | -13% | 17% | 84% | -2% | -5% | -2 | .
